Results on 16 molecules are retold here after PubChem BioAssay.

Experiment [1] relates to Human papillomavirus type 1a protein E7 (residues 44-93). Kind of experiment: small molecules binding HPV E7 44-93 – biochemical, small-molecule microarray, residues 44-93, 635 nm fluorescence, primary screen (AID 1108).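 Further: E7 fragment applied at 1 µg/mL in TBST for 1 h at 4 C; score combines spot fluorescence with its signal to noise ratio.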 The following applies: fluorescence 635 nm, higher = more signal.
The nature of experiment [2]: hepatitis C replication reporter changes, two-sided – Huh7 cells, luciferase reporter, HCV replication inhibitor project, primary screen (AID 1109).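 Further: huh7 hepatoma cells harbouring a luciferase neomycin HCV replicon reporter; luciferase luminescence as measure of HCV replicon replication; test concentration not given here.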 The settings on record: Huh7 HCV replicon luciferase reporter, 48 h; higher = more signal.
The target of experiment [3] is Left-right determination factor 2 (Homo sapiens) (UniProt O00292). Description: small molecules binding LEFTY2 protein – biochemical, small-molecule microarray, 635 nm fluorescence scan, primary screen (AID 1110). The following applies: higher = more signal.
Sequence of Left-right determination factor 2 (Homo sapiens) (O00292 whole entry, looked up): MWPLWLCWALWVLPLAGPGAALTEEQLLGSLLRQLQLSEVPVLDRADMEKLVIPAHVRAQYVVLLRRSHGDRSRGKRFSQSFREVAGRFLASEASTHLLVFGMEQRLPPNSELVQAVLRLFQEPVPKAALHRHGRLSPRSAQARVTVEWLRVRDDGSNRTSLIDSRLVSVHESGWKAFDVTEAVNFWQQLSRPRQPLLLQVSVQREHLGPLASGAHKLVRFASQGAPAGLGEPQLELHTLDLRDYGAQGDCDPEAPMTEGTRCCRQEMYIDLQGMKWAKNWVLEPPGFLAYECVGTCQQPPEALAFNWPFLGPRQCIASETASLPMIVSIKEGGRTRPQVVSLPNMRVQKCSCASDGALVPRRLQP
For experiment [4], the target named is Calmodulin-1 (Homo sapiens) (UniProt P0DP23). Description: small molecules binding calmodulin-1 with EGTA – biochemical, small-molecule microarray, Cy5-labelled CALM1, profiling panel (AID 1111).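 Further: labelled calmodulin applied in Tris saline Tween buffer holding calcium plus EGTA and DTT.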 The following applies: Cy5-CALM1 binding fluorescence, higher = more signal.
The target is the same in experiment [5]. Kind of experiment: small molecules binding Ca-loaded calmodulin-1 – biochemical, small-molecule microarray, Cy5-labelled CALM1, plus calcium, artefact control for SMM control-protein annotation, profiling panel (AID 1112).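 Further: score merges spot fluorescence with signal to noise from triplicate slides.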 The following applies: Cy5-CALM1 binding fluorescence, higher = more signal.
Experiment [6] can be described thus: probe aWnt5a binding to arrayed compounds – biochemical, biotinylated probe, 635/667 nm fluorescence, primary screen (AID 1113).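 Further: score merges 667 nm fluorescence intensity with signal-to-noise per printed feature.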 The settings on record: small-molecule microarray, higher = more signal.
Experiment [7] can be described thus: probe aShh binding to arrayed compounds – biochemical, biotinylated probe, 635/667 nm fluorescence, primary screen (AID 1114).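 Further: probe is biotin-labelled aShh protein from a stem cell growth factor screen; measures binding of labelled protein to compounds printed on the slide; score merges feature fluorescence at 667 nm with signal-to-noise.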 The settings on record: small-molecule microarray, higher = more signal.
Experiment [8] is described as follows: probe aNog binding to arrayed compounds – biochemical, biotinylated probe, 635/667 nm fluorescence, primary screen (AID 1115).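 Further: probe is biotinylated aNog protein used at 0.15 µg/mL for 1 h at 4 C; z-score combines 667 nm fluorescence of each spot with its signal to noise.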 The settings on record: small-molecule microarray, higher = more signal.
Experiment [9] addresses Torsin-1A-interacting protein 1 (Homo sapiens) (UniProt Q5JTV8). Description: compound microarray binding of lysate hLAP1 – cell lysate, small-molecule microarray, COS7 lysate, 635/667 nm fluorescence, primary screen (AID 1116). The following applies: 635 nm fluorescence, higher = more signal.
The target of experiment [10] is Alpha-bungarotoxin (Bungarus multicinctus) (UniProt P60615). Kind of experiment: compounds binding labelled alpha-BTX control protein – biochemical, small-molecule microarray, Alexa647 label, 635/667 nm fluorescence, artefact control for SMM control protein annotation, profiling panel (AID 1117). The settings on record: alpha-BTX-A647 binding fluorescence, higher = more signal.
Sequence of Alpha-bungarotoxin (Bungarus multicinctus) (P60615 whole entry, looked up): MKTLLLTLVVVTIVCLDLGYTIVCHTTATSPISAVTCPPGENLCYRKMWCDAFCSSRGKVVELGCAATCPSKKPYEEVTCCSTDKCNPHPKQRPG

Sequence of Torsin-1A-interacting protein 1 (Homo sapiens) (Q5JTV8 whole entry, looked up): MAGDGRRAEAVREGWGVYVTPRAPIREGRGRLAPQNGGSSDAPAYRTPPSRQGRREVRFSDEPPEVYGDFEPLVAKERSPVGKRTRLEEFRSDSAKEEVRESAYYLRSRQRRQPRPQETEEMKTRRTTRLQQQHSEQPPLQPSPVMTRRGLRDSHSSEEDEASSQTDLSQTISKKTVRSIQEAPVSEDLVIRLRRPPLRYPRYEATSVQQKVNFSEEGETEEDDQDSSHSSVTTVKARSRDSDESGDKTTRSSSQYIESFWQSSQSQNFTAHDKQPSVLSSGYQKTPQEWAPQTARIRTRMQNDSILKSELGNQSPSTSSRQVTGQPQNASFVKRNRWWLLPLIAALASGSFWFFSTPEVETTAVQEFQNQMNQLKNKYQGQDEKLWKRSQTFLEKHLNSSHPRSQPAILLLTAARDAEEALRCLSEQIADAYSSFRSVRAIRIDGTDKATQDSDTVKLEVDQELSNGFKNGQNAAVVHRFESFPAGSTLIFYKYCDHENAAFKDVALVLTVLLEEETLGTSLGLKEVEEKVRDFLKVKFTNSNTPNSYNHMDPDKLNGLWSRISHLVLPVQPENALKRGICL

For `C=CCC(OC(C)=O)[C@@H]1[C@@H](N(Cc2cc3ccccc3o2)C(=O)c2cccc3ccccc23)c2cc(OCCCO)ccc2N1C(=O)c1ccc(-c2ccccc2)cc1` (stereo not given in full), the composite z-score was -0.0367 in experiment [1]; -0.126 in experiment [3]; 0.132 in experiment [4]; 0.908 in experiment [5]; 0.0368 in experiment [6]; -0.0553 in experiment [7]. Moreover, the composite z-score in experiment [8] is -0.219; in experiment [9], 0.235; in [10], 0.359. In experiment [2], this molecule registered a z-score of 0.0372.

For the molecule `NC(=O)N1C(=O)C2C(C1=O)C1C=C(c3ccc(CO)cc3)C2C(c2cccs2)N1Cc1cccc(OC(F)(F)F)c1` (stereo not given), the composite z-score in [1] is 0.142; in experiment [3], -0.647; in experiment [4], 1.51; in experiment [5], 1.16; in [6], 0.0573; in experiment [7], 0.275. For the same molecule, the results for the composite z-score in experiment [8], in experiment [9] and in experiment [10] were 0.596, 1.13 and 0.611, respectively. For the same molecule, in [2], the z-score is -0.657.

As to `COCCOC(=O)N1C(=O)[C@@]2(c3cc(C#CCC(C(=O)OC)C(=O)OC)ccc31)[C@H](c1ccccc1OCCO)N1[C@H](c3ccccc3)[C@H](c3ccccc3)OC(=O)[C@H]1[C@@H]2C(=O)NC[C@H](O)c1ccccc1`, the composite z-score in experiment [1] was found to be 0.948; in experiment [3], 1.44; in [4] it was 0.832; in experiment [5], 0.277; in experiment [6], 0.0718; in experiment [7] it was 0.275. In addition, the composite z-score stood at 0.237 in experiment [8], 0.876 in experiment [9] and 0.926 in experiment [10]. Besides, in experiment [2], the z-score is -2.28.

In the case of `C=CC[C@@]12N=C(c3ccc(OCCCO)cc3)O[C@@H]1c1ccccc1N(C)C2=O`, the composite z-score is 1.16 in [1]; 0.0838 in [3]; 0.422 in experiment [4]; -0.206 in [5]; 0.14 in experiment [6]; 0.547 in experiment [7]. Also, the composite z-score in [8] is -0.621; in [9], -0.0062; in experiment [10], 1.21. The z-score in experiment [2] is -1.56.

Consider `CN1C(=O)C2C=CC(C(O)c3ccccc3)N(N(c3ccccc3)c3ccccc3)C2C1=O` (stereo not given), for which the composite z-score in [1] was -0.364; in [3], 0.618; in experiment [4] it was -0.315; in experiment [5], -0.717; in experiment [6], 0.0181; in experiment [7] it was -0.0904. Further, the composite z-score in experiment [8] is 0.235; in [9] it was 0.911; in experiment [10], 0.514. The molecule also gave a z-score in [2] of -0.442.

For `OCCCC1=CC(c2cccs2)N(Cc2cc3c(cc2Br)OCO3)CC1` (stereo not given), the composite z-score is 0.172 in experiment [1]; -0.0241 in experiment [3]; 0.0466 in [4]; -0.16 in experiment [5]; -0.137 in [6]; -0.0011 in experiment [7]. In addition, the composite z-score in experiment [8] was -0.105; in [9], 0.26; in experiment [10], 1.36. The z-score in experiment [2] was -0.807.

For `O=C1O[C@@H](c2ccccc2)[C@@H](c2ccccc2)N2[C@@H](c3ccccc3OCCO)[C@]3(C(=O)Nc4ccc(C#CC5=CCCCC5)cc43)[C@@H](C(=O)N3CCCCCCC3)[C@H]12`, the composite z-score stood at 1.52 in experiment [1]; 1.74 in experiment [3]; 3.02 in [4]; 1.72 in experiment [5]; 1.4 in experiment [6]; 3.21 in experiment [7]. Besides, the values for the composite z-score in experiment [8], in experiment [9] and in experiment [10] were 3.35, 5.37 and 3.65, respectively. The molecule also yielded a z-score in [2] of -3.29.

Turning to `CCC[C@@H]1C[C@@]1(CCC)[C@@H](NC(=O)c1ccccc1)c1cccc(Cl)c1`, the composite z-score in [1] was 1.37; in [3] it was -0.278; in experiment [4], 1.97; in experiment [5], 1.43; in experiment [6], 1.09; in experiment [7], 1.35. Also, the composite z-score in experiment [8] stood at 0.311; in experiment [9], 1.04; in [10], 1.74. The z-score in experiment [2] was -0.75.

In the case of `O=C1C[C@@](C(=O)NCCN2CCOCC2)(c2ccc([N+](=O)[O-])cc2)[C@@H](c2ccc(CO)cc2)N1CC12CC3CC(CC(C3)C1)C2`, the composite z-score in [1] was 1.47; in [3], 0.745; in experiment [4] it was 1.06; in experiment [5] it was -0.0933; in experiment [6] it was -0.0445; in [7], -0.16. The results for the composite z-score in experiment [8], in [9] and in experiment [10] were -0.377, 0.651 and 1.7, respectively. This molecule also yielded a z-score in [2] of -3.14.

Take `CCOC(=O)C[C@H]1[C@H](OC(=O)c2cc3ccccc3oc2=O)[C@@H](NC(=O)c2ccccc2)c2cc(OCCCO)ccc2N1C(=O)c1ccc2ccccc2n1`: the composite z-score was 0.55 in experiment [1]; 0.782 in experiment [3]; 0.183 in experiment [4]; -0.505 in [5]; -0.0758 in experiment [6]; -0.237 in [7]. Further, the results for the composite z-score in experiment [8], in experiment [9] and in [10] were -0.242, 0.79 and 0.137, respectively. This molecule also showed a z-score in experiment [2] of -0.765.

Take `CC(C)C(CO)N1C(=O)[C@@H]2C3C(=O)OCCC/C=C\[C@H]3OC23C=CCN(CCN2CCOCC2)C(=O)[C@@H]13` (stereo not given in full): the composite z-score in experiment [1] is -0.729; in experiment [3] it was 0.0228; in experiment [4], -0.799; in experiment [5] it was -0.386; in experiment [6], -0.0529; in experiment [7], -0.209. In addition, the results for the composite z-score in [8], in experiment [9] and in experiment [10] were -0.238, 1.38 and -1.6, respectively. The molecule also came in with a z-score in experiment [2] of 0.0618.

Regarding `O=C1c2ccccc2[C@](Cc2ccccc2I)(C(=O)NCCN2CCOCC2)[C@H](c2ccc(CO)cc2)N1C1CCCCC1`, the composite z-score in experiment [1] came out at 0.994; in experiment [3] it was 0.804; in [4] it was 1.13; in experiment [5], 0.315; in experiment [6] it was 0.0286; in experiment [7], 0.359. The composite z-score in experiment [8] is 0.0308; in experiment [9], 0.494; in experiment [10], 1.83. The molecule further registered a z-score in experiment [2] of -2.48.

As to `C=C(C)[C@@H]1CC=C(C(O)C2C=CC3C(=O)N(c4ccccc4)C(=O)C3N2Nc2ccccc2)CC1` (stereo not given in full), the composite z-score was found to be 0.478 in experiment [1]; 0.261 in [3]; 2.06 in experiment [4]; 0.103 in experiment [5]; 0.212 in experiment [6]; 0.642 in [7]. In addition, the composite z-score was determined as 1.95 in [8], 1.79 in [9] and 2.62 in experiment [10]. Moreover, the z-score in [2] is -1.38.

As for `CC(=O)NCCCC[C@@H]1NC(=O)[C@H]2C[C@@H](C(=O)NCCCCCCNC(=O)CS)[C@@H](c3ccc(O)cc3)N2C1=O`, the composite z-score in experiment [1] was 1.06; in experiment [3] it was -0.747; in experiment [4], 0.362; in experiment [5] it was -0.295; in experiment [6] it was -0.124; in experiment [7], 0.131. Also, the composite z-score in [8] turned out to be 0.0933; in experiment [9] it was 0.284; in experiment [10], 1.33. Besides, the z-score in experiment [2] was -0.532.

With `CCOC(=O)C[C@H]1[C@H](OC(=O)c2ccc(C(=O)c3ccccc3)cc2)[C@@H](NC(=O)c2ccc3ccccc3n2)c2cc(OCCCO)ccc2N1C(=O)c1ccccc1`, the composite z-score in experiment [1] was 0.997; in [3] it was -0.538; in [4], 1.47; in experiment [5] it was 0.202; in experiment [6] it was 0.0079; in [7] it was 0.308. Also, the composite z-score amounted to 0.217 in experiment [8], 0.164 in experiment [9] and 1.05 in experiment [10]. In experiment [2], this molecule displayed a z-score of -1.63.

As for `Cc1ccc([C@@H]2C[C@@H](Sc3ccccc3)[C@H](C(=O)O)CN2S(=O)(=O)c2ccc(C)cc2)cc1`, the composite z-score in experiment [1] is 1.47; in experiment [3], 0.0973; in [4], 1.66; in experiment [5], 0.481; in experiment [6], 0.0219; in [7], 0.408. Moreover, the composite z-score was determined as 1.55 in experiment [8], 1.17 in [9] and 1.69 in experiment [10]. This molecule also displayed a z-score in experiment [2] of -0.733.
